Bioassay records from PubChem BioAssay.
Vaccinia inh: blocks a specific stage of Vaccinia orthopoxvirus infection, primary screen, cell-based, single point; actives 0.01% (n = 89,000); activity change (mCherry), % (test concentration not listed); Vaccinia-infected cells, mCherry/Venus stage reporter fluorescence; active compounds read low; in the data active = activity change below about -37%, passing the limit was not always enough; tested in A549 cells
Numbers without * were called inactive. The entries come from a sample that favours hits as a whole.

SMILES	Vaccinia inh
CC(=O)N1[C@@H]2Cn3c(ccc(-c4cccnc4)c3=O)[C@H]1[C@@H](C(=O)N1CCc3ccccc3C1)[C@@H]2CO	2
CCNC(=O)C[C@H]1CC[C@@H]2[C@H](COc3ccc(NC(=O)c4cc(C)on4)cc3C(=O)N2C)O1	9
CCNC(=O)[C@@H]1[C@@H](CO)[C@@H]2Cn3c(ccc(-c4cncnc4)c3=O)[C@H]1N2C(=O)Nc1ccccc1	11
C[C@@H]1CN([C@@H](C)CO)S(=O)(=O)c2ccc(C#Cc3ccncc3)cc2O[C@H]1CN(C)S(=O)(=O)c1ccc(F)cc1	-29
CCS(=O)(=O)N1CC(=O)N2[C@@H](CO)[C@H](c3ccc(C#CCc4ccccc4)cc3)[C@@H]2C1	2
O=C(C1CCCC1)N1CC2(C1)[C@H](c1ccccc1)[C@H](CO)N2Cc1nccs1	6
CCCNC(=O)c1cc2c(c(-c3cccc(-c4cccc(F)c4)c3)n1)[C@H](CCO)N([S@@](=O)C(C)(C)C)C2	-46*
O=C(Nc1ccc2c(c1)[C@@H]1C[C@@H](CC(=O)N3CCc4ccccc4C3)O[C@@H](CO)[C@@H]1O2)Nc1ccccc1F	-93*
O=C(C[C@H]1C[C@@H]2c3cc(NC(=O)Nc4ccccc4F)ccc3O[C@@H]2[C@@H](CO)O1)NCCc1ccccc1	2
CS(=O)(=O)Nc1ccc2c(c1)[C@H]1C[C@@H](CC(=O)N3CCc4ccccc4C3)O[C@@H](CO)[C@H]1O2	3
CCS(=O)(=O)Nc1ccc2c(c1)C(=O)N(C)[C@H]1CC[C@H](CC(=O)N3CCOCC3)O[C@@H]1CO2	10
O=C(C[C@H]1CC[C@@H]2NC[C@H](O)COC[C@H]2O1)Nc1ccccc1	6
CN(C)CCCNC(=O)C[C@@H]1CC[C@H]2[C@@H](COC[C@H](O)CN2CC2CCCCC2)O1	-15
CCCNC(=O)N1CC2(CCN(C(=O)c3ccncc3)CC2)c2c([nH]c3cc(OC)ccc23)[C@@H]1CO	13
C[C@@H]1CCCCO[C@@H](CN(C)S(=O)(=O)c2ccc(F)cc2)[C@H](C)CN([C@H](C)CO)C(=O)c2cc(NC(=O)Nc3cccc4ccccc34)ccc2O1	0
N#C[C@@H]1[C@@H](c2ccc(C#CC3CCCC3)cc2)[C@@H](CO)N1C(=O)Cc1ccccn1	13
Cc1noc(C)c1NC(=O)Nc1ccc2c(c1)C(=O)N([C@@H](C)CO)C[C@H](C)[C@H](CN(C)Cc1ccncc1)O2	5
COc1ccccc1C#Cc1cnc2c(c1)C(=O)N([C@@H](C)CO)C[C@H](C)[C@H](CN(C)C)O2	5
OC[C@H]1[C@H](c2ccccc2)C2(CN(Cc3cccnc3)C2)N1Cc1ccncc1	9
CN(C)C(=O)c1ccc(-c2ccc3c(c2)[C@H]2[C@H](CCN2Cc2ccc4c(c2)OCO4)[C@H](CO)N3)cc1	-27
C[C@H](O)C#Cc1ccc2c(c1)O[C@H](CN(C)Cc1ccccc1)[C@@H](C)CN([C@@H](C)CO)S2(=O)=O	-26
COc1ccc(CN(C)C[C@@H]2OCCCC[C@H](C)Oc3ccc(NC(=O)Nc4c(C)noc4C)cc3C(=O)N([C@H](C)CO)C[C@H]2C)cc1	35
C[C@@H]1CN([C@@H](C)CO)C(=O)c2cc(NC(=O)C3CCCCC3)ccc2O[C@@H](C)CCCCO[C@@H]1CN(C)S(=O)(=O)c1ccc(Cl)cc1	-6
O=C(C[C@H]1C=C[C@@H](NC(=O)C2CCOCC2)[C@@H](CO)O1)NCc1ccccc1Cl	12
O=C(NCc1ccccc1)[C@H]1[C@H](CO)[C@H]2Cn3c(ccc(-c4cccc(F)c4)c3=O)[C@@H]1N2	-1
SMILES	Vaccinia inh
COc1ccc(NC(=O)N(C)C[C@@H]2Oc3ccc(NC(=O)CCCCCC(=O)Nc4ccccc4N)cc3CC(=O)N([C@@H](C)CO)C[C@H]2C)cc1	8
CO[C@@H]1CN(C)C(=O)c2cc(NC(=O)C3CCOCC3)ccc2OC[C@@H](C)N(Cc2nccs2)C[C@@H]1C	2
C[C@@H]1CCCCO[C@@H](CN(C)S(=O)(=O)c2ccccc2)[C@@H](C)CN([C@@H](C)CO)C(=O)c2cc(NC(=O)c3ccncc3)ccc2O1	16
CCCC(=O)Nc1ccc2c(c1)C(=O)N(C)C[C@H](OC)[C@@H](C)CN(C(=O)C1CCCC1)[C@@H](C)CO2	14
C[C@H](CO)N1C[C@H](C)[C@H](CN(C)Cc2cccc(F)c2)Oc2ncc(C3=CCCCC3)cc2C1=O	-12
COc1ccc(NC(=O)Nc2ccc3c(c2)C(=O)N([C@H](C)CO)C[C@@H](C)[C@H](CN(C)Cc2ccc4c(c2)OCO4)O3)cc1	-17
COc1cccc(CNC(=O)C[C@H]2C=C[C@@H](NC(=O)C3CC3)[C@H](CO)O2)c1	16
CC(C)C#Cc1cnc2c(c1)C(=O)N([C@@H](C)CO)C[C@@H](C)[C@@H](CN(C)C(=O)c1cccnc1)O2	12
COCCNC(=O)C[C@H]1C[C@@H]2c3cc(NC(=O)Nc4ccc(OC)cc4)ccc3O[C@@H]2[C@@H](CO)O1	0
CCNC(=O)c1cc2c(c(-c3cccc(-c4ccncc4)c3)n1)[C@@H](CCO)N(S(=O)(=O)CC)C2	-11
